ELG1 genotoxic = induces genotoxicity in HEK293T cells with luciferase-tagged ELG1 | HEK293T ELG1-luciferase reporter, luminescence, 16 h | Potency, µM (highest dose often 46 µM), inactives show at the top dose activity change, positive = activation, usual class: activators | actives 1.3% (n = 330,000) | AID 504466; note: % of control where 0% means no effect; nearly all actives have a fitted effect of over 60% in size
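DMSO vehicle served as control against compound-treated ELG1-luciferase HEK293T cells; exposure lasted 16 hr at 37 °C and 5% CO2, followed by ONE-Glo luminescence detection after 30 min.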
FLuc counter = inhibits or activates purified firefly luciferase, miR-21 counter-screen | P08659 | purified FLuc, Km substrates, luminescence inhibition | Potency, µM (series often up to 57.5 µM), for the others: at the top dose activity change, negative = inhibition, actives largely listed as inhibitors | actives 6.9% (n = 360,000);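 note: plate controls were vehicle for no effect and reference inhibitor for full effect; nearly all actives have a fitted effect of over 55% in size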
Target sequence (P08659 whole entry, looked up): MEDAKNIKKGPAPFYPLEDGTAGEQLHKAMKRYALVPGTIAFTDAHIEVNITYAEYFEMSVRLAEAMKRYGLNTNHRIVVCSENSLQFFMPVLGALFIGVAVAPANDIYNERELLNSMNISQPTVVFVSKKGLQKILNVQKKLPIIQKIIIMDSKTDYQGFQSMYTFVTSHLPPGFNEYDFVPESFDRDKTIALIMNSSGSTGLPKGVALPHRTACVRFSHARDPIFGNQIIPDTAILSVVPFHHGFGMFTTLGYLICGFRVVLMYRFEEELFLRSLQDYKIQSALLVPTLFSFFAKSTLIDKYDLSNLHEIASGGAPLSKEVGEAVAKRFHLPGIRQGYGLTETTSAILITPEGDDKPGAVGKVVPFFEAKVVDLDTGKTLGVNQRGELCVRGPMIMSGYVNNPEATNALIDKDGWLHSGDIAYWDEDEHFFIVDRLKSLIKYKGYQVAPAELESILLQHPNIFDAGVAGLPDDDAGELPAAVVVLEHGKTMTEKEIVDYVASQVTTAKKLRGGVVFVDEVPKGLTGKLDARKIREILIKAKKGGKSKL
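Purified P. pyralis luciferase (10nM final) with 10uM D-luciferin and 10uM ATP (Km levels) in 50mM Tris acetate pH 7.5, 10mM Mg acetate, 0.01% Tween-20, 0.05% BSA; qHTS 6-point titration, ~60 µM downward; luminescence read.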
KinaseGlo FLuc = counter-screen: inhibitors of Kinase-Glo firefly luciferase; Q27757; Kinase-Glo luciferase, ATP luminescence, 8 min; Potency, µM (top dose mostly 38.3 µM), for the others: at the top dose activity change, negative = inhibition, hits mostly inhibitors; actives 0.28% (n = 200,000); note: % is set by controls: 0 for no effect and ±100 for the full control effect; nearly all actives have a fitted effect of over 60% in size
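Inhibition of Kinase-Glo luciferase light generation was assessed at 10 uM ATP in pH 7.2 imidazole buffer, with luminescence measured after eight minutes at ambient temperature.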
SMN2 splice enh = enhancers of SMN2 splice variant expression | HEK293 SMN2-luciferase splicing reporter, luminescence, 30-36 h | Potency, µM (highest dose often 46.1 µM), inactives show at the highest dose activity change, positive = activation, actives largely listed as activators | actives 2.8% (n = 210,000) | AID 1458; note: % of control where 0% means no effect; nearly all actives have a fitted effect of over 55% in size
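HEK293 cells carry an SMN2 minigene-luciferase reporter in which exon 7 inclusion puts luciferase in frame. Cells were seeded at 2000 cells/well, attached for 10-12 hours, then exposed to compounds for 30-36 hours at 37C before ONE-Glo luminescence.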
Rab9 prom act = Rab9 promoter activation | Potency, µM (titrated, usually from 9.22 µM), inactives show top-dose activation, negative = inhibition, actives largely listed as activators | actives 2.8% (n = 320,000) | Huh7 Rab9 promoter-luciferase reporter, luminescence, 24 h; note: % of control where 0% means no effect; nearly all actives have a fitted effect of over 60% in size
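Rab9 promoter-driven luciferase in stably transfected Huh7 cells; 1500 cells/well rested 2 h, exposed to compound in DMSO for 24 h at 37 °C, 5% CO2. Luminescence read 10 min after adding luciferase reagent at ambient temperature.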
NPC1 promoter act = activators of NPC1 promoter; Huh7 NPC1 promoter luciferase reporter, 24 h; Potency, µM (top dose mostly 9.22 µM), for the others: at the top dose activation, actives largely listed as activators; actives 2.4% (n = 320,000); note: % of control where 0% means no effect; nearly all actives have a fitted effect of over 60% in size
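Quantitative HTS used a cell-based reporter: Huh7 cells stably bearing the NPC1 promoter upstream of luciferase were treated with compounds for 24 h, and promoter activation was read as luminescence.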
* hit, by the source's call; [ ] = dose if it differs, or a comment. Rows were chosen to be rich in hits. Some 7.3% of all compounds tested hit in one or more screens of this group. Calls come from the whole dose curve; as a rule, active = well fitted curve in the direction sought with a large enough effect; inconclusive = small, poorly fitted or top-dose-only effect, or another doubt; inactive = no such curve, though single readings can be large; an effect the other way counts as inactive or inconclusive. Potency is the fitted concentration of half-maximal effect.

`O=C(Nc1ccc(N2CCCC2)c(Cl)c1)c1cccnc1` gave ELG1 genotoxic 5%, FLuc counter 12µM*, KinaseGlo FLuc -1%, SMN2 splice enh 16µM*, Rab9 prom act 2.8µM* and NPC1 promoter act 3.2µM*.
For CC(=C/c1ccccc1)/C=N/NC(=O)c1ccc2nc[nH]c2c1 the results were ELG1 genotoxic 10%, FLuc counter 5.4µM*, KinaseGlo FLuc -4%, SMN2 splice enh inconclusive, Rab9 prom act 20% and NPC1 promoter act 16%.
COc1cc(NC2c3ccccc3C(=O)N2c2ccc(C)cn2)cc(OC)c1OC (stereo unspecified) was read as ELG1 genotoxic inconclusive, FLuc counter inconclusive, KinaseGlo FLuc -16%, SMN2 splice enh 11µM*, Rab9 prom act inconclusive and NPC1 promoter act inconclusive.
`Cn1/c(=N/NC(=O)c2ccccc2Br)sc2ccccc21` gave ELG1 genotoxic inconclusive, FLuc counter 15µM*, KinaseGlo FLuc -5%, SMN2 splice enh inconclusive, Rab9 prom act 4µM* and NPC1 promoter act inconclusive.
For Cc1cc(C)n(C(C)CC(=O)Nc2ccc(C)c(N(C)C)c2)n1 (stereo unspecified) the results were FLuc counter -3%.
For COc1ccc(/C=C2\COc3ccccc3C2=O)c(OC)c1 the results were ELG1 genotoxic inconclusive, FLuc counter 4.8µM*, Rab9 prom act 0% and NPC1 promoter act -17%.
Cc1nc(Oc2ccccc2C)c2oc3ccccc3c2n1 was read as FLuc counter 2%.
Screening Cc1cccc(-c2cc3nc(C)cc(N4CC(C)CC(C)C4)n3n2)c1 (stereo unspecified) returned ELG1 genotoxic -6%, FLuc counter -7%, KinaseGlo FLuc 0%, SMN2 splice enh -4%, Rab9 prom act -5% and NPC1 promoter act 2%.
For Cc1ccc(-c2nc3ncccc3n2O)cc1 the results were ELG1 genotoxic 4%, FLuc counter -14%, Rab9 prom act -5% and NPC1 promoter act 4%.
For COc1cc(-c2noc(C)c2C#CC2(N)CCCCC2)cc(OC)c1OC the results were ELG1 genotoxic 5%, FLuc counter 1%, Rab9 prom act 4% and NPC1 promoter act 1%.
For O=c1cc(-c2cccc(F)c2)[nH]c2cc(Cl)ccc12 the results were KinaseGlo FLuc 3%[39.9 µM].
CN(CCC#N)C(=O)COC(=O)c1c2c(nc3ccccc13)/C(=C/c1ccco1)CC2 was read as ELG1 genotoxic 8%, FLuc counter 11µM*, KinaseGlo FLuc -12%, SMN2 splice enh 22µM*, Rab9 prom act inconclusive and NPC1 promoter act inconclusive.
For Cc1ccc(-c2nnc3ccc(SCC(=O)N4CCc5ccccc54)nn23)cc1 the results were ELG1 genotoxic 11%, FLuc counter 0%, KinaseGlo FLuc 0%, SMN2 splice enh -14%, Rab9 prom act -1% and NPC1 promoter act -3%.
`O=C(CS(=O)(=O)c1ccccc1)Nc1ccccn1` gave ELG1 genotoxic 2%, FLuc counter 1%, KinaseGlo FLuc 4%, SMN2 splice enh 5%, Rab9 prom act -5% and NPC1 promoter act -3%.
`COc1ccc2nc3ccccc3nc2c1` gave ELG1 genotoxic 11%, FLuc counter 17µM*, KinaseGlo FLuc -22%, SMN2 splice enh 11µM*, Rab9 prom act 2.8µM* and NPC1 promoter act 4µM*.
`COc1ccc2c(c1)Cc1sc(NC(=O)c3cccs3)nc1-2` gave ELG1 genotoxic inconclusive, FLuc counter inconclusive, KinaseGlo FLuc -22%, SMN2 splice enh inconclusive, Rab9 prom act 2.8µM* and NPC1 promoter act 4µM*.

Source: PubChem
